From PubChem BioAssay
For part of these data: Entries with a potency or affinity are not part of this list. The source made the active and inactive calls.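 Rule for the calls, unless noted: active = primary screen inhibitor hit that blocks the TRPC4 channel at some tested dose, yielding a dose curve; inactive = the rest.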

Columns and labels:
[1] = test system: TRPC4 beta (transient receptor potential cation channel C4), mouse; experiment: TRPC4 cation channel opening, retest – cell-based, Fluo4 calcium, HEK293 TRPC4beta/mu-opioid, duplicates, 10 µM, confirmation (AID 2426;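 active = fluorescence ratio normalized to control raised more than 50% in primary screen plus both repeat runs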); details: Fluo4 calcium fluorescence, at 10 µM; hits give high values
[2] = test system: transient receptor potential cation channel C4 beta (TRPC4), mouse; experiment: TRPC4 cation channel opening, second retest – cell-based, second round, Fluo4, HEK293 TRPC4beta/mu-opioid, 1 µM, confirmation (AID 2461;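 active = primary screen active and over 50% activation in each of two duplicate runs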); details: Fluo4 calcium fluorescence, at 1 µM; hits give high values
[3] = test system: TRPC4 (transient receptor potential cation channel C4 beta), mouse; experiment: potentiation of DAMGO EC20 TRPC4 response – cell-based, second round, Fluo-4, HEK293 TRPC4beta/mu-opioid, 1 µM, confirmation (AID 2554;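 active = primary screen hit whose fluorescence ratio, in both repeats, exceeds the weak agonist control mean by 3 SD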); details: DAMGO EC20, Fluo-4 calcium flux, at 1 µM; hits give high values
[4] = test system: TRPC4 beta (transient receptor potential cation channel C4), mouse; experiment: potentiation of DAMGO EC20 TRPC4 response – cell-based, Fluo-4, HEK293 TRPC4beta/mu-opioid, confirmation (AID 2555;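 active = primary screen hit whose calcium fluorescence ratio, in both repeats, exceeds the weak agonist control mean by 3 SD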); details: DAMGO EC20, Fluo-4 calcium flux, at 10 µM; hits give high values
[5] = biological target: Short transient receptor potential channel 4 (Mus musculus) (UniProt Q9QUQ5); experiment: blockers of DAMGO-evoked TRPC4 calcium flux – cell-based, Fluo4, HEK293 TRPC4beta/mu-opioid, confirmation (AID 2636;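 active = calcium signal cut by more than 3 SD below the full-agonist control yet still positive, in both repeats and the earlier primary screen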); details: at 10 µM; hits give high values
[6] = biological target: Short transient receptor potential channel 4 (Mus musculus) (UniProt Q9QUQ5); experiment: blockers of DAMGO-evoked TRPC4 calcium flux – cell-based, second round, Fluo4, HEK293 TRPC4beta/mu-opioid, 1 µM, confirmation (AID 2637;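 active = calcium signal ratio cut to more than 3 SD under the fully stimulated control mean yet still positive, in both repeats and the primary screen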); details: at 1 µM; hits give high values
[7] = biological target: Short transient receptor potential channel 4 (Mus musculus) (UniProt Q9QUQ5); experiment: calcium entry via TRPC4 opening agents – cell-based, HEK293 TRPC4/mu-opioid, Fluo-4 calcium, dose response (AID 434937;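 active = primary screen activator hit with a dose response curve and TRPC4 channel activation at any tested dose; inactive = no activation, no dose response, or not a primary hit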)
[8] = biological target: Short transient receptor potential channel 4 (Mus musculus) (UniProt Q9QUQ5); experiment: potentiation of DAMGO-evoked TRPC4 calcium signal – cell-based, HEK293 TRPC4/mu-opioid, Fluo-4 calcium, EC20 DAMGO, dose response (AID 434941;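 active = earlier screen potentiator hit that boosts the TRPC4 ion channel at some dose, with a dose response; inactive = no potentiation, no dose response, or not a prior hit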;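 note: calcium entry triggered by an EC20 dose of DAMGO at the co-expressed mu-opioid receptor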)
[9] = biological target: Short transient receptor potential channel 4 (Mus musculus) (UniProt Q9QUQ5); experiment: block of DAMGO-driven TRPC4 calcium entry – cell-based, HEK293 TRPC4/mu-opioid, Fluo-4 calcium, dose response (AID 434942)
[10] = biological target: Short transient receptor potential channel 6 (Mus musculus) (UniProt Q61143); experiment: TRPC6 blockade by TRPC4 inhibitor hits – cell-based, HEK293, membrane potential dye, duplicate, selectivity assay for TRPC4 inhibitor project, confirmation (AID 434948;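 active = active in primary screen and both duplicates, each dropping signal beyond three positive-control SD with fluorescence still positive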); details: HEK293 TRPC6, membrane potential dye fluorescence, at 10 µM, stimulated with maximal-effect acetylcholine; hits give high values
[11] = biological target: Short transient receptor potential channel 6 (Mus musculus) (UniProt Q61143); experiment: TRPC6 opening by TRPC4 activator hits – cell-based, HEK293, membrane potential dye, duplicate, selectivity assay for TRPC4 activator project, confirmation (AID 434950;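 active = membrane potential signal rise above negative control mean plus 3 SD in both duplicates, also active in the earlier TRPC4 screen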); details: HEK293 TRPC6, membrane potential fluorescence, at 10 µM; activation: hits give high values; outcome: activation
[12] = biological target: Short transient receptor potential channel 6 (Mus musculus) (UniProt Q61143); experiment: positive modulators of mouse TRPC6 channel – HEK293 cells, membrane potential dye, duplicate, selectivity assay for TRPC4 potentiator project, confirmation (AID 434952;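 active = compound raising the membrane signal above positive-control mean plus 3 SD in both repeats, and a primary screen hit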); details: HEK293 TRPC6, membrane potential dye fluorescence, at 10 µM, maximal acetylcholine added after compound; hits give high values
[13] = biological target: Short transient receptor potential channel 4 (Mus musculus) (UniProt Q9QUQ5); experiment: calcium flux activators in TRPC4/5HT1a cells, counter-screen for TRPC4 activator project, cell-based, second counter screen, HEK293 TRPC4/5HT1a, Fluo-4 (AID 434977;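 active = calcium signal rise above buffer-control mean plus 5 SD in both duplicates, and also a hit in the primary screen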); details: Fluo-4 calcium flux, at 10 µM; hits give high values
[14] = serotonin-gated TRPC4 signal block – cell-based, second counter screen, HEK293 TRPC4/5HT1a, Fluo-4, counter-screen for TRPC4 inhibitor project, confirmation (AID 434978;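 active = primary screen active whose calcium signal fell more than 3 SD beyond the full-serotonin control mean in both duplicate plates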;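 note: serotonin given first at submaximal then at maximal dose after compound preincubation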); details: Fluo-4 calcium flux, at 10 µM, serotonin added to trigger calcium flux; hits give high values
[15] = test system: TRPC4 (mouse), co-expressed with 5HT1a in HEK293; experiment: enhancement of serotonin-evoked TRPC4 response – cell-based, second counter screen, HEK293 TRPC4/5HT1a, Fluo-4, counter-screen for TRPC4 potentiator project, confirmation (AID 434979;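 active = signal rise over 3 SD above mean of control wells given weak agonist, in both repeats and first screen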); details: Fluo-4 calcium flux, at 10 µM, serotonin added at its EC20 dose; hits give high values
[16] = nonspecific calcium rise without TRPC4 – cell-based, HEK293 mu-opioid receptor line, counter-screen for TRPC4 activator project, confirmation (AID 449723;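 active = hit in primary screen, with calcium signal over 5 SD above buffer well mean in both duplicates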;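 note: counter screen cells carry the mu-opioid receptor alone and lack TRPC4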); details: HEK293 mu-opioid cells, Fluo-4 calcium fluorescence, at 10 µM; hits give high values
[17] = nonspecific potentiation of DAMGO calcium response – cell-based, HEK293 mu-opioid receptor line, counter-screen for TRPC4 allosteric potentiator project, confirmation (AID 449724;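 active = calcium signal rise more than 3 SD above the low-dose agonist control mean, in both duplicate plates and the primary screen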); details: HEK293 mu-opioid receptor cells, Fluo-4 calcium flux, at 10 µM, compound added before EC20 DAMGO stimulus; hits give high values

Measured: potentiation

Short transient receptor potential channel 6 (Mus musculus), sequence (Q61143 whole entry, looked up): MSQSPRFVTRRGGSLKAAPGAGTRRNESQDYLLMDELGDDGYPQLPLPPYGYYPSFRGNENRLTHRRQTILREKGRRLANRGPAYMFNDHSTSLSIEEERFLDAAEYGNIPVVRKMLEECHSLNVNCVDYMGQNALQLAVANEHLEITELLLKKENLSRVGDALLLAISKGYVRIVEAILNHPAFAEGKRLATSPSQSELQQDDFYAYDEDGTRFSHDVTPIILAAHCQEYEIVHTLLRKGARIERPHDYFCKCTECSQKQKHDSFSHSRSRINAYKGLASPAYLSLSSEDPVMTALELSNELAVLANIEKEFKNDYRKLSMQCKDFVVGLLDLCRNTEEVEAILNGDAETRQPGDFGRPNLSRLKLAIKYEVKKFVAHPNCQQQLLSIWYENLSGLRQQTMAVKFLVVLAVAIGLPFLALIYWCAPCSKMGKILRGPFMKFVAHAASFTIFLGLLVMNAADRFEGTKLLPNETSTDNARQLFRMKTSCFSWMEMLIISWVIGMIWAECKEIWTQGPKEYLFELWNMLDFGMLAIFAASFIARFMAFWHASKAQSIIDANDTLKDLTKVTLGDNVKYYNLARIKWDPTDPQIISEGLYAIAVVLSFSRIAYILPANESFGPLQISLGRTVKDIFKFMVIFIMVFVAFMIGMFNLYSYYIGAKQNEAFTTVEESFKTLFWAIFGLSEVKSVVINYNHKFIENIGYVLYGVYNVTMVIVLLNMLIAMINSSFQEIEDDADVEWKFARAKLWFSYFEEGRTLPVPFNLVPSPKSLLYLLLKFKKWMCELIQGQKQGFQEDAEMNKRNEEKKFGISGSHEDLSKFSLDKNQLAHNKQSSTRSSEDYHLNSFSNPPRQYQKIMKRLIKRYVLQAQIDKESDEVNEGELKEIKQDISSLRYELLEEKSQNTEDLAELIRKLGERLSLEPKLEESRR
Short transient receptor potential channel 4 (Mus musculus), sequence (Q9QUQ5 whole entry, looked up): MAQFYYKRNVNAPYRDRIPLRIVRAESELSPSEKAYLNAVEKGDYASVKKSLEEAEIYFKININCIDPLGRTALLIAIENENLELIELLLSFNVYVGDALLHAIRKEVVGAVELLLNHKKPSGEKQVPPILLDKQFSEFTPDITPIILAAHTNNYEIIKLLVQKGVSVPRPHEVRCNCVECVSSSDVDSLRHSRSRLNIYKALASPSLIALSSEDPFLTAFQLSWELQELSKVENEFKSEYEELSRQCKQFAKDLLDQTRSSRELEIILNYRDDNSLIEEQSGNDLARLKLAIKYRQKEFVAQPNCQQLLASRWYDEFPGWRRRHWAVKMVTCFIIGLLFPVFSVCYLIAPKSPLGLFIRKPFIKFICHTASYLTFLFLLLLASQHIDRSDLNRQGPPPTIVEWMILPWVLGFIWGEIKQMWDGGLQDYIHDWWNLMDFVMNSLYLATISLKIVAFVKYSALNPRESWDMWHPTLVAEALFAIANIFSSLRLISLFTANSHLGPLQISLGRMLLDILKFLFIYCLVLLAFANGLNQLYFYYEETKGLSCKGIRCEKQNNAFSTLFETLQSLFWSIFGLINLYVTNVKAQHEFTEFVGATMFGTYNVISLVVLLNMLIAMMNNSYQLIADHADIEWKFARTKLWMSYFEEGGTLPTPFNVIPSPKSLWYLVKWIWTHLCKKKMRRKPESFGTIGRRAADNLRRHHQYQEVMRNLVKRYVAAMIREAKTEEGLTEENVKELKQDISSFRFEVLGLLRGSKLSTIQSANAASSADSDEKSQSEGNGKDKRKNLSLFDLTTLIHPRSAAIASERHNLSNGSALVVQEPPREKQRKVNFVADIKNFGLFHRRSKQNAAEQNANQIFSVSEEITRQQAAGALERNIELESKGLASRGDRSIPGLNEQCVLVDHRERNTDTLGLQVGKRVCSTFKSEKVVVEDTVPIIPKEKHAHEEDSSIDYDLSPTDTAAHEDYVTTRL

O=Cc1c(N2CCCCC2)nc2ccccn2c1=O
inactive: all assays above

Cn1c(/N=C/c2ccccc2[N+](=O)[O-])nc2ccccc21
active: [15] 11.9%
inactive: all other assays above

CCOc1ccccc1NC(=O)CN(c1ccc(OC)cc1)S(=O)(=O)c1c(C)[nH]c(=O)[nH]c1=O
active: [15] 16.4%
inactive: all other assays above

COc1ccc(Cl)c2sc(N(CCN(C)C)C(=O)c3ccc4c(c3)OCCO4)nc12
active: [3] 9% | [4] 26%
inactive: all other assays above

CN1CCN(c2ccc(S(=O)(=O)N3CCCCC3)cc2NC(=O)c2ccc(F)cc2F)CC1
active: [15] 14.3%
inactive: all other assays above

CCOc1cc(S(=O)(=O)N2CCN(C(=O)c3ccco3)CC2)ccc1F
active: [4] 12% | [15] 32%
inactive: all other assays above

COc1ccc(-c2cc(C3CCN(c4cc(Cl)nc(N)n4)CC3)[nH]n2)cc1
active: [4] 20% | [15] 80.5%
inactive: all other assays above

Cc1cc(C)cc(NC(=O)c2nnn(Cc3cc(C)ccc3C)c2N)c1
active: [4] 16% | [15] 27.4%
inactive: all other assays above

C=CCn1c(SCCN2CCCC2)nc2c([nH]c3ccccc32)c1=O
active: [3] 21%
inactive: all other assays above

C/C(N)=C(/C#N)C(=O)COC(=O)C1CCC(C(C)(C)C)CC1 (stereo not given)
inactive: all assays above

O=C(COC(=O)c1nc(Cl)ccc1Cl)c1ccccc1Cl
inactive: all assays above

CC(C)Cc1nc(Cl)c(C#N)c2c1CCCC2
inactive: all assays above

Cc1sc2ncnc(SCC(=O)N(C)C3CCS(=O)(=O)C3)c2c1C (stereo not given)
active: [4] 24% | [15] 13.2%
inactive: all other assays above

O=C(c1coc2ccc(O)c(CN3CCOCC3)c12)C1CC1
inactive: all assays above

COc1ccc(C(=O)/C=C/C(=O)N(CC(=O)NC2CCCCC2)CC2CCCO2)c(O)c1 (stereo not given)
inactive: all assays above
